# GoLoco inh red – qHTS Assay for Inhibitors of RGS12 GoLoco Motif Activity (Red Fluorophore) | Guanine nucleotide-binding protein G(i) subunit alpha-1 (Homo sapiens), P63096 | Gai1:RGS12 GoLoco peptide FP, rhodamine, 10 min | Potency, µM (highest dose often 61.6 µM), inactives show at the top dose activity, negative = inhibition, hits mostly inhibitors | 230,000 compounds, 0.44% hits | AID 880, 2007; active = well fitted inhibition curve with a large enough effect, not every such curve was filed as active; inactive = no such curve, though single readings can be large or run the other way; also: potency is read from the fitted curve at half-maximal effect; % is scaled to controls: 0 for no effect and ±100 for the full control effect; nearly all actives have a fitted effect of over 30% in size
# IL2 activator – qHTS of IL-2 Activators; IL-2 activation reporter assay, cell-based qHTS; stimulated with anti-CD3/CD4/CD28 beads; in transgenic mouse T cells; activation, % (series mostly up to about 46 µM); 360,000 compounds, 0.065% hits; in the data active = activation above about 50%; inconclusive = mostly about 30% to 49%; also: 0% is about no effect
#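 Unstimulated transgenic mouse T cells, 750 per well, received compound and, after 60 minutes, anti-CD3/anti-CD4 bead plus anti-CD28 stimulation. EGFP and DsRed were quantified after 18 hours.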
# KAT2A inh – qHTS Assay for Inhibitors of GCN5L2 | Histone acetyltransferase KAT2A (Homo sapiens), Q92830 | GCN5L2 HAT assay, ThioGlo1 CoA-SH fluorescence | Potency, µM (highest dose often 58.9 µM), without a hit: top-dose activity change, negative = inhibition, usual class: inhibitors | 390,000 compounds, 0.21% hits | AID 504327, 2011; also: potency is read from the fitted curve at half-maximal effect; % is scaled to controls: 0 for no effect and ±100 for the full control effect
#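 qHTS, 1536-well. 20nM enzyme, pH 7.5 HEPES/EDTA/Tween-20 buffer; 15 min compound preinc., RT. Start: 75uM H3(1-25), 70uM AcCoA, 50uM ThioGlo1. Read Ex340/Em540 at t=0 (autofluorescence flag) and t=20 min.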
# Vif-A3G inh – qHTS for Inhibitors of Vif-A3G Interactions: qHTS; DNA dC->dU-editing enzyme APOBEC-3G (Homo sapiens), Q9HC16; HeLa A3G-eYFP + Vif (tagged APOBEC3G with the HIV-1 protein that degrades it), YFP fluorescence, overnight; Potency, µM (doses to about 46.1 µM), for the others: at the highest dose activity, negative = active, hits mostly inhibitors; 410,000 compounds, 0.076% hits; AID 602310, 2012; also: potency is read from the fitted curve at half-maximal effect; % is scaled to controls: 0 for no effect and ±100 for the full control effect; nearly all actives have a fitted effect of over 60% in size
#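 HeLa cells stably expressing Vif and C-terminally eYFP-tagged A3G, seeded overnight at 37 deg C, then exposed to compound by pintool overnight at 37 deg C. Rise in yellow fluorescence (Ex 488/Em 500-530, Acumen) marks blocked Vif-driven A3G degradation.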
# Vif-A3F inh – qHTS for Inhibitors of Vif-A3F Interactions: qHTS. HeLa A3F-eYFP + Vif (tagged APOBEC3F with the HIV-1 protein that degrades it), YFP fluorescence increase. Potency, µM (highest dose often 46.1 µM), for inactives: at the top dose activity, negative = active. 390,000 compounds, 0.2% hits. AID 602313, 2012; also: potency is read from the fitted curve at half-maximal effect; % of control where 0% means no effect; nearly all actives have a fitted effect of over 65% in size
#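 HeLa cells stably expressing A3F-eYFP plus Vif, plated and incubated overnight at 37 deg C, then exposed to compounds overnight at 37 deg C. Blocked degradation read as raised yellow fluorescence (Ex 488/Em 500-530).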
# PKM2 act – qHTS Assay for Activators of Human Muscle isoform 2 Pyruvate Kinase; 260,000 compounds, 0.34% hits; purified PKM2, Kinase-Glo ATP luminescence, activation; response scale: 0% is enzyme alone, no compound; Potency, µM (top dose mostly 57.5 µM), without a hit: at the top dose activation, most hits filed as activators; Pyruvate kinase PKM (Homo sapiens), P14618; also: potency is read from the fitted curve at half-maximal effect; % is scaled to controls: 0 for no effect and ±100 for the full control effect; nearly all actives have a fitted effect of over 55% in size
# Target sequence (P14618 whole entry, looked up, canonical isoform): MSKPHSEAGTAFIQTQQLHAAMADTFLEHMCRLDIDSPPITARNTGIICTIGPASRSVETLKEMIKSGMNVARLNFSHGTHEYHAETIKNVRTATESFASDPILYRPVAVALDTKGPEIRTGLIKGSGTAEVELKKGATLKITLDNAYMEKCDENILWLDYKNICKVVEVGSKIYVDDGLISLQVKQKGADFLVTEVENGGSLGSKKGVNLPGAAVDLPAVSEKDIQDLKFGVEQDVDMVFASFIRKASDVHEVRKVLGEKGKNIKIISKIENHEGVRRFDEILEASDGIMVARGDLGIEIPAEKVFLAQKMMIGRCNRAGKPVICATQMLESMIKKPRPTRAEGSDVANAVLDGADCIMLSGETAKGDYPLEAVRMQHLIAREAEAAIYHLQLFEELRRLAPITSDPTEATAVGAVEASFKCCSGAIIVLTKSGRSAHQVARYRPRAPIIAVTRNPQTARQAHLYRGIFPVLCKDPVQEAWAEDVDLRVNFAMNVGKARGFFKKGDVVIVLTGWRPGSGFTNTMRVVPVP
#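 Kinase-Glo luminescence reports ATP generated from ADP (0.1 mM) and PEP (0.5 mM) by purified hPK-M2 after 1 h at room temperature, pH 7.2 imidazole buffer; intermediate enzyme activity allows detecting inhibitors and activators.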
# The depositor's hits bear a star; ? = inconclusive; nt = no result shown; ! = repeats disagree; [ ] = another dose, or the depositor's remark. Hits are enriched below; roughly 0.77% of the tested compounds scored in any of these assays. Unless noted, calls follow the shape of the dose curve; as a rule, active = well fitted curve in the direction sought with a large enough effect; inconclusive = small, poorly fitted or top-dose-only effect, or another doubt; inactive = no such curve, though single readings can be large; an effect the other way counts as inactive or inconclusive.
SMILES,GoLoco inh red,IL2 activator,KAT2A inh,Vif-A3G inh,Vif-A3F inh,PKM2 act
Cc1c(CC(=O)N2C[C@H]3C[C@@H](C2)c2cccc(=O)n2C3)c(=O)oc2cc(O)c(Cl)cc12,nt,-0.2,20µM*,-2.0%,8.2%,0.5%
CCOS(C)(=O)=O,22.4µM*,0.1,-9.3%,0.4%,8.9%,nt
O=[N+]([O-])/C=C/c1ccc2c(c1)OCO2,nt,nt,-29.9%,nt,nt,nt
CCn1c(O)c(C=Nc2ccc(S(N)(=O)=O)cc2)c(=O)[nH]c1=S,76.1%,-0.6,0.1%,-0.9%,7.2%,5.6%
COc1ccc(Cc2c(O)[nH]c(=S)[nH]c2=O)cc1,nt,-0.1,6.31µM*,3.4%,12.2%,0.0%[11.5 µM]
CN1CCN(/N=C/c2c(O)n(Cc3ccc(F)cc3)c(=O)[nH]c2=O)CC1,7.0%,0.2,-2.7%,-1.1%,7.9%,-2.1%
CCN(CC)CCN=Cc1c(O)n(C2CCCCCC2)c(=O)[nH]c1=O,3.2%,0.1,-6.6%,-1.5%,3.4%,0.2%
CCC(COC(=O)NC)NC(=O)Oc1cccc(C)c1 (stereo unspecified),0.0%,0.0,-7.0%,3.2%,-1.2%,0.5%
Cc1cccc([N+](=O)[O-])c1,25.1µM*,0.4,-12.5%,2.1%,0.9%,nt
C=Cc1ccc(Cn2c(C)c(CNCCc3cc(OC)ccc3OC)c(C(=O)O)c2C)cc1,nt,nt,1.6%,0.1%,1.8%,nt
Cc1ccc([N+](=O)[O-])cc1,0.3%,0.3,0.9%,0.4%,5.4%,nt
COc1ccc2c3c1OC1C(O)C=CC4[C@@H](C2)N(C)CC[C@]314 (stereo partly specified),nt,-0.3,-3.5%,2.9%,0.2%,nt
O=C1C=CC(=O)C=C1,1.78µM*!,-0.4,10.3%,0.6%,5.9%,nt
C[C@H]1COC2=C1C(=O)C(=O)c1c2ccc2c1CCCC2(C)C,-8.2%,-0.2,?,-24.6%,-1.9%,-0.4%
CN1CCN(c2ccccc2N)CC1,25.1µM*,-3.2,nt,2.0%,-3.9%,-12.7%
ClCC(Cl)Cl,-62.1%,nt,nt,nt,nt,nt
COC(=O)c1ccc(COC(=O)c2ccccn2)cc1,-3.4%,-3.5,-7.8%,1.7%,3.0%,-44.3%
CC(C)N1C(=O)CC2(CC[N+](C)(CCOC(=O)C(O)(c3ccccc3)c3ccccc3)CC2)C1=O (stereo unspecified),15.8µM*,0.0,4.4%,-9.5%,-6.9%,7.4%
Cc1ccccc1Cn1cccc(C(=O)Nc2nc3ccccc3s2)c1=O,nt,nt,-14.2%,-1.7%,-2.9%,nt
CCOC(=O)[C@]12Cc3cc(C)ccc3[C@H]1N(CCC(=O)OC)C(=O)c1ccccc12,nt,-1.2,nt,nt,nt,nt
C[N+]1(C)C2CCC1CC(OC(=O)c1ccco1)C2 (stereo unspecified),10µM*,-0.7,-28.9%,-4.8%,1.5%,-6.2%
Cc1ccc(C)c(NC(=S)NC2CC3CCC(C2)N3Cc2ccco2)c1 (stereo unspecified),8.8%,-1.3,2µM*,-0.6%,2.5%,-5.9%
Cc1ccc(-c2cc(-c3ccc(C)cc3)[n+](-c3ccc(C(=O)O)cc3)c(-c3ccc(C)cc3)c2)cc1,nt,2.2,-2.4%,2.2%,-5.5%,nt
CCCCCCCn1c(=O)c(C(=O)Nc2cnccn2)c(O)c2ccccc21,-6.7%,-2.1,2.0%,1.0%,2.9%,3.4%
CNC(=O)OCc1n(C)cc[n+]1C,1.78µM*,-2.4,-12.6%,-0.7%,-3.0%,5.9%
SMILES,GoLoco inh red,IL2 activator,KAT2A inh,Vif-A3G inh,Vif-A3F inh,PKM2 act
O=c1[nH]c(=O)n(Cc2ccco2)c(O)c1C=NCc1cccs1,5.7%,-2.0,nt,-3.0%,-2.9%,28.2µM*
COc1cc2oc(=O)c(CC(=O)N3C[C@H]4C[C@@H](C3)c3cccc(=O)n3C4)c(C)c2cc1Cl,nt,-0.1,nt,-0.9%,5.9%,nt
CC1COC2=C1C(=O)C(=O)c1c2ccc2c1CCCC2(C)C (stereo unspecified),1.0%,nt,28.2µM*,nt,nt,nt
CN(C)[C@@H]1C(=O)C(C(N)=O)=C(O)[C@]2(O)C(=O)C3=C(O)c4c(O)ccc(Cl)c4[C@](C)(O)[C@H]3C[C@@H]12,0.5%[21.6 µM],nt,-18.5%[21.4 µM],nt,nt,nt
O=c1[nH]c(=S)n(Cc2ccco2)c(O)c1C=NCc1cccs1,16.5%,0.4,-8.7%[0.501 µM],-0.5%,-8.4%,-1.4%
C[C@]12CCC(=O)C=C1CC[C@@H]1C2[C@H](O)C[C@]2(C)C(=O)CCC12 (stereo partly specified),nt,-0.1,-13.5%,-0.5%,-1.1%,nt
C[N+]1(C)C2CCC1CC(OC(=O)c1c[nH]c3ccccc13)C2 (stereo unspecified),13.8%,0.4,?,1.4%,-1.6%,nt
CN1C[C@H](CO)C[C@@H]2c3cccc4[nH]cc(c34)C[C@H]21,nt,2.9,-2.7%,2.2%,-2.6%,nt
O=C1C=CC(=O)C(Cl)=C1,1.78µM*,nt,15.8µM*,nt,nt,nt
O=C1CC(=O)N(Cc2ccccc2)C(=S)N1,nt,0.8,-1.3%,-2.2%,-3.2%,nt
Cc1c(C(c2ccccc2Cl)c2c(O)c3ccccc3oc2=O)c(=O)n(-c2ccccc2)n1C (stereo unspecified),5.4%,-3.0,-10.0%,4.5%,9.8%,1.7%
CCN(CC)c1ccc(N=Cc2c(O)n(Cc3ccco3)c(=O)[nH]c2=O)cc1,9.6%,83.9*,1.6%,?,?,-1.1%
O=C(c1ccccc1)[C@H]1[C@H](c2ccccc2[N+](=O)[O-])N1C1CCCCC1 (stereo partly specified),6.6%[14.2 µM],nt,nt,nt,nt,nt
CNP(=O)(Oc1ccccc1)OC12CC3CC(CC(C3)C1)C2 (stereo unspecified),-2.1%,-4.8,-10.1%,6.6%,2.5%,-0.2%
CN1C2CCC1CC(OC(c1ccccc1)c1ccccc1N)C2 (stereo unspecified),9.5%,0.0,0.8%,1.1%,0.6%,nt
CN1CC(CO)=C[C@H]2c3cccc4[nH]cc(c34)C[C@H]21,12.6µM*,nt,-9.6%,nt,nt,nt
O=C(O)c1ccc(-c2ccc3cc(C45CC6CC(CC(C6)C4)C5)c(O)cc3c2)cc1,nt,nt,15.8µM*,nt,nt,nt
N[C@@H](Cc1cc(Br)c(O)c(Br)c1)C(=O)O,11.2µM*!,nt,0.7%,nt,nt,-16.6%
Cc1ccc(OCC(=O)N2CCN(Cc3ccc(F)cc3)CC2)cc1,nt,nt,-1.8%,nt,nt,nt
N[C@H](Cc1ccc2oc3cc(=O)c4ccccc4c-3nc2c1)C(=O)O,3.55µM*,nt,nt,nt,nt,nt

# Assay outcomes deposited in PubChem BioAssay by National Center for Advancing Translational Sciences (NCATS).
